Reference: ChEMBL document CHEMBL1157539, “Thousands of chemical starting points for antimalarial lead identification” (Nature, 2010)

Columns and labels:
Format in all cases: functional
[1] = tested on: Plasmodium falciparum; experiment: GSK_TCMDC: Inhibition of Plasmodium falciparum 3D7 in whole red blood cells, using parasite LDH activity as an index of growth. Test compounds present at 2uM
[2] = tested on: Plasmodium falciparum; experiment: GSK_TCMDC: Inhibition of Plasmodium falciparum Dd2 in whole red blood cells, using parasite LDH activity as an index of growth. Test compounds present at 2uM
[3] = tested on: HepG2; experiment: GSK_TCMDC: Percent inhibition of human HepG2 cell line. Test compounds present at 10uM.

`O=C(O)C(F)(F)F.Oc1ccc(CCNc2nc(NCc3ccccc3-c3ccc(C(F)(F)F)cc3)nc(N3CCCNCC3)n2)cc1` showed an Inhibition [1] of 95%, an Inhibition [2] of 2% and an Inhibition [3] of 12%.

In the case of `Cc1ccc(O)cc1Nc1ccnc2cc(-c3ccncc3)ccc12.Cl`, the Inhibition [1] is reported as 100%, the Inhibition [2] is reported as 84% and the Inhibition [3] is reported as 16%.

With `COc1ccc(-c2ccc([N+](=O)[O-])cc2C(=O)NCC(C)Oc2ccc(C(F)(F)F)cc2)cc1` (stereo not drawn) the Inhibition [1] was 100%, the Inhibition [2] was 81% and the Inhibition [3] was 6%.

Work on `CN1CCN(CCCN(Cc2cccc(-c3cccc(CNCCc4ccccc4)c3)c2)C(=O)Nc2ccccc2)CC1.O=C(O)C(F)(F)F` yielded an Inhibition [1] of 97%, an Inhibition [2] of 82% and an Inhibition [3] of 92%.

`CCN(CCNC(=O)Nc1cc(C(F)(F)F)cc(C(F)(F)F)c1)c1cccc(C)c1` showed an Inhibition [1] of 98%, an Inhibition [2] of 100% and an Inhibition [3] of 0%.

`COc1ccc2nc(-c3cc(-c4ccc(NC(C)=O)cc4)cnc3N)[nH]c2c1` gave an Inhibition [1] of 93%, an Inhibition [2] of 73% and an Inhibition [3] of 55%.

With `O=C(Nc1cccc(CN2CCN(Cc3ccc(O)cc3)CC2)c1)c1ccc(Cl)c(Cl)c1.O=C(O)C(F)(F)F` the Inhibition [1] was 100%, the Inhibition [2] was 95% and the Inhibition [3] was 30%.

With `COc1ccc2nccc(N3CCC(CCNCc4ccc5c(n4)NC(=O)CS5)CC3)c2c1.Cl` the Inhibition [1] was 100%, the Inhibition [2] was 86% and the Inhibition [3] was 55%.

Compound `Cc1nn(-c2ccccc2)c2c1C(c1ccc(C(C)C)cc1)N1C(=N2)N(Cc2ccccc2)c2ccccc21` (stereo not drawn) has an Inhibition [1] of 95%, an Inhibition [2] of 37% and an Inhibition [3] of 7%.

In the case of `COc1ccc(NC(=O)/C=C/c2ccccc2Cl)cc1OCCN1CCC(O)(c2ccc(Cl)c(C(F)(F)F)c2)CC1.Cl`, the Inhibition [1] is reported as 100%, the Inhibition [2] is reported as 9% and the Inhibition [3] is reported as 37%.

Compound `COc1ccccc1CCNc1nc(C)cc(N[C@@H](Cc2ccccc2)C(=O)NCCCOC(C)C)n1.O=C(O)C(F)(F)F` has an Inhibition [1] of 99%, an Inhibition [2] of 32% and an Inhibition [3] of 10%.

Work on `O=C(O)c1ccc(-c2c[nH]c3ncc(-c4ccc(Cl)cc4)cc23)cc1` yielded an Inhibition [1] of 97%, an Inhibition [2] of 99% and an Inhibition [3] of 39%.

`CN(C)C(=O)CN1CCN(c2ncnc(N3CCc4c([nH]c5ccccc45)[C@@H]3c3ccc4c(c3)CCO4)n2)CC1` gave an Inhibition [1] of 99%, an Inhibition [2] of 98% and an Inhibition [3] of 12%.

`CO/C(=C\C=C\c1cc2cc(Cl)c(Cl)cc2[nH]1)C(=O)NCCCN1CCN(c2cccc(Cl)c2)CC1` was tested, and the Inhibition [1] was 100%, the Inhibition [2] was 77% and the Inhibition [3] was 58%.

Work on `O=S(=O)(Nc1cccc(CCN2CCC(N3CCCCC3)CC2)c1)c1cccc2ccccc12` yielded an Inhibition [1] of 99%, an Inhibition [2] of 63% and an Inhibition [3] of 23%.

With `COc1cccc(-c2ccc(C(=O)NC3CCN(Cc4ccc(C(C)(C)C)cc4)CC3)s2)c1.O=C(O)C(F)(F)F` the Inhibition [1] was 85%, the Inhibition [2] was 23% and the Inhibition [3] was 43%.

In the case of `CC(C)(CN)c1nc(-c2ccc(Cl)c(O)c2)c(-c2ccncc2)[nH]1.Cl`, the Inhibition [1] is reported as 97%, the Inhibition [2] is reported as 98% and the Inhibition [3] is reported as 34%.

For `COc1ccc(Br)cc1/C=C/C(=O)Nc1ccc(C2CCN(C)CC2)cc1.O=CO`, the Inhibition [1] was 100%, the Inhibition [2] was 61% and the Inhibition [3] was 11%.

For `Cc1cc(C)cc(N2C(N)=NC(N)=NC2(C)C)c1.Cl`, the Inhibition [1] was 93%, the Inhibition [2] was 6% and the Inhibition [3] was 58%.

`C=Cc1c(C2CCN(CCCCNC(=O)c3ccc(-c4ccc(C#N)cc4)cc3)CC2)ccc2c1CCCC2` showed an Inhibition [1] of 94%, an Inhibition [2] of 75% and an Inhibition [3] of 75%.

With `Cn1cncc1C(=O)Nc1cccc(-c2ccc(-c3nc4cc(F)ccc4[nH]3)cc2)c1` the Inhibition [1] was 100%, the Inhibition [2] was 31% and the Inhibition [3] was 0%.

With `COc1cc(C=CC(=O)N2CCC3(CC2)CC(=O)c2ccccc2O3)cc(OC)c1OC` the Inhibition [1] was 88%, the Inhibition [2] was 66% and the Inhibition [3] was 7%.

For `CCN(CC)C(=S)N/N=C1/C(=O)Nc2c(C)cccc21`, the Inhibition [1] was 94%, the Inhibition [2] was 69% and the Inhibition [3] was 28%.

For `CCCOc1cc(Cc2cnc(N)nc2N)cc(OC)c1OC`, the Inhibition [1] was 85%, the Inhibition [2] was 1% and the Inhibition [3] was 21%.

Compound `Cc1ccc(Oc2cnn(C)c(=O)c2Nc2cccc(C(=O)NCCc3ccccn3)c2)c(C)c1` has an Inhibition [1] of 94%, an Inhibition [2] of 94% and an Inhibition [3] of 0%.

For `Fc1ccc2[nH]c(-c3ccc(-c4ccc(CNCC5CCCO5)cc4)s3)nc2c1.O=C(O)C(F)(F)F` (stereo not drawn), the Inhibition [1] was 100%, the Inhibition [2] was 99% and the Inhibition [3] was 30%.

Compound `CC(C)(C)c1nn(-c2ccc(Cl)cc2)c2[nH]c(=O)c(CNC3CCCC3)cc12` has an Inhibition [1] of 99%, an Inhibition [2] of 99% and an Inhibition [3] of 0%.

In the case of `NCc1ccc(CNCc2cccc(-c3ccc(-c4nc5cc(C(F)(F)F)ccc5[nH]4)cc3)c2)cc1.O=C(O)C(F)(F)F`, the Inhibition [1] is reported as 98%, the Inhibition [2] is reported as 90% and the Inhibition [3] is reported as 13%.

`COc1ccc(NC(=O)[C@H](CC(C)C)Nc2cc(C)nc(NCc3ccccc3C)n2)cc1.O=C(O)C(F)(F)F` was tested, and the Inhibition [1] was 100%, the Inhibition [2] was 78% and the Inhibition [3] was 12%.

With `CN(C)Cc1ccc(-c2ccc3ccnc(N)c3c2)cc1` the Inhibition [1] was 100%, the Inhibition [2] was 100% and the Inhibition [3] was 20%.

`N#Cc1cccc(C(=O)Nc2ccc(-c3cccc(CN4CCCC4)c3)cc2)c1.O=C(O)C(F)(F)F` gave an Inhibition [1] of 100%, an Inhibition [2] of 79% and an Inhibition [3] of 15%.

Work on `COc1ccc(-c2nc3c(NCc4ccccc4)nccc3[nH]2)c(OC)c1` yielded an Inhibition [1] of 99%, an Inhibition [2] of 21% and an Inhibition [3] of 16%.

Compound `COc1ccc(Cc2c(C)nc3nc(N)nc(N)c3c2C)cc1OC.Cl` has an Inhibition [1] of 93%, an Inhibition [2] of 0% and an Inhibition [3] of 66%.

Compound `Cc1cc(=NN=Cc2ccccc2F)c2cc(F)ccc2[nH]1` has an Inhibition [1] of 100%, an Inhibition [2] of 97% and an Inhibition [3] of 9%.

`CS(=O)(=O)c1ccc(CCNCc2ccc(-c3ccc(CN(C(=O)c4ccco4)C4CCN(Cc5ccccc5)CC4)cc3)nc2)cc1.O=C(O)C(F)(F)F` was tested, and the Inhibition [1] was 85%, the Inhibition [2] was 38% and the Inhibition [3] was 13%.

In the case of `CCc1ccc(CN2CCC(NC(=O)c3ccc(-c4ccc(N(C)C)cc4)s3)CC2)cc1.O=C(O)C(F)(F)F`, the Inhibition [1] is reported as 84%, the Inhibition [2] is reported as 44% and the Inhibition [3] is reported as 52%.

`CC(C)CNCc1cccc(-c2ccc(CN(CCCN3CCN(C)CC3)C(=O)/C=C/c3ccccc3)cc2)c1.O=C(O)C(F)(F)F` was tested, and the Inhibition [1] was 92%, the Inhibition [2] was 90% and the Inhibition [3] was 48%.

Compound `CN(CCCNc1ccc(C(=O)Nc2ccc(C(F)(F)F)cc2)cc1[N+](=O)[O-])Cc1ccccc1` has an Inhibition [1] of 100%, an Inhibition [2] of 48% and an Inhibition [3] of 25%.

`COc1cccc2cc(C(=O)N[C@@H](CC(C)C)C(=O)N[C@H](C=NN3CC(=O)NC3=O)CC(C)C)oc12` was tested, and the Inhibition [1] was 86%, the Inhibition [2] was 64% and the Inhibition [3] was 3%.

For `CC(C)c1ccc(NC(=O)c2ccc(C(=O)NCC3CCN(CC4CCCCC4)CC3)cc2)cc1.O=C(O)C(F)(F)F`, the Inhibition [1] was 92%, the Inhibition [2] was 18% and the Inhibition [3] was 26%.

For `COc1ccc(Nc2ncc(C#N)c(Nc3ccccc3C(N)=O)n2)cc1N1CCN(C)CC1.Cl`, the Inhibition [1] was 93%, the Inhibition [2] was 97% and the Inhibition [3] was 56%.

`COc1ccc2nccc(NC(=O)C3(O)CCC(NCc4ncc5c(c4Cl)OCCO5)CC3)c2n1.Cl` (stereo not drawn) showed an Inhibition [1] of 83%, an Inhibition [2] of 59% and an Inhibition [3] of 21%.

With `COc1cc(NCCCNCC2c3ccccc3Oc3ccccc32)nc2ccccc12.O=C(O)C(F)(F)F` the Inhibition [1] was 99%, the Inhibition [2] was 66% and the Inhibition [3] was 99%.

`Cl.O=C(O)CNCC(O)c1ccccc1` (stereo not drawn) showed an Inhibition [1] of 96%, an Inhibition [2] of 0% and an Inhibition [3] of 7%.

`CCCC(C)c1ccc(N2C(N)=NC(N)=NC2(C)C)cc1.Cl` (stereo not drawn) gave an Inhibition [1] of 90%, an Inhibition [2] of 7% and an Inhibition [3] of 51%.

For `COc1ccc2c(=NN=Cc3ccncc3)cc(C)[nH]c2c1`, the Inhibition [1] was 99%, the Inhibition [2] was 95% and the Inhibition [3] was 0%.

In the case of `Cn1cnc(CCNC(=O)c2cccc(-c3cccc(-c4nc5cc(C(F)(F)F)ccc5[nH]4)c3)c2)c1`, the Inhibition [1] is reported as 100%, the Inhibition [2] is reported as 45% and the Inhibition [3] is reported as 37%.

Compound `O=C(c1ccccc1[N+](=O)[O-])N(Cc1ccccc1)c1ccccn1` has an Inhibition [1] of 91%, an Inhibition [2] of 0% and an Inhibition [3] of 0%.

`COc1ccc(-n2nc(C)c3c2NC(=O)CC3c2ccccc2OCc2ccccc2F)cc1` (stereo not drawn) was tested, and the Inhibition [1] was 93%, the Inhibition [2] was 70% and the Inhibition [3] was 38%.

Compound `Cc1cc(CNCCCCCCNCc2cccc([N+](=O)[O-])c2)ccc1O` has an Inhibition [1] of 90%, an Inhibition [2] of 0% and an Inhibition [3] of 13%.

`COc1ccc(CNCc2cccc(-c3cccc(-c4nc5cc(C(F)(F)F)ccc5[nH]4)c3)c2)cc1.O=C(O)C(F)(F)F` showed an Inhibition [1] of 100%, an Inhibition [2] of 91% and an Inhibition [3] of 40%.

`CCN(CC)CCNC(=O)/C(=C/C=C/c1cc2cc(Cl)c(Cl)cc2[nH]1)OC` was tested, and the Inhibition [1] was 88%, the Inhibition [2] was 31% and the Inhibition [3] was 30%.

In the case of `CCOc1cc(C)ccc1C1CCN(CCCCNC(=O)c2cnc(-c3ccc(C(F)(F)F)cc3)[nH]2)CC1`, the Inhibition [1] is reported as 95%, the Inhibition [2] is reported as 97% and the Inhibition [3] is reported as 16%.

For `COc1ccc2[nH]c(C)cc(=NN=Cc3cc(C)ccc3O)c2c1`, the Inhibition [1] was 100%, the Inhibition [2] was 100% and the Inhibition [3] was 78%.

In the case of `CCC(C)c1ccc(NC(=O)C(C)c2ccc([N+](=O)[O-])cc2)cc1` (stereo not drawn), the Inhibition [1] is reported as 100%, the Inhibition [2] is reported as 100% and the Inhibition [3] is reported as 14%.

`CCn1c(-c2nonc2N)nc2c(-c3cccc(Cl)c3)ncc(OCCCNCc3cnc(C)nc3N)c21.O=C(O)C(F)(F)F` gave an Inhibition [1] of 93%, an Inhibition [2] of 48% and an Inhibition [3] of 21%.

`N=C(N)NN=Cc1c[nH]c2ccc(-c3ccccc3)cc12.O=C(O)/C=C\C(=O)O` gave an Inhibition [1] of 84%, an Inhibition [2] of 61% and an Inhibition [3] of 15%.

For `O=C(N[C@H]1CCN(Cc2ccc(OCCN3CCCC3)c(Cl)c2)C1)c1ccc(Cl)c(Cl)c1.O=C(O)C(F)(F)F`, the Inhibition [1] was 100%, the Inhibition [2] was 46% and the Inhibition [3] was 68%.

`COc1cc(Nc2nccn3c(-c4ccsc4)cnc23)cc(OC)c1OC` gave an Inhibition [1] of 93%, an Inhibition [2] of 78% and an Inhibition [3] of 26%.

`Cc1nc(Nc2ccc(F)cc2)nc(N2CCc3ccccc3C2C)c1CO` (stereo not drawn) showed an Inhibition [1] of 100%, an Inhibition [2] of 95% and an Inhibition [3] of 0%.

In the case of `CN(C)c1ccc(CN2CCCC(CNC(=O)c3ccc(-c4cccc(C(F)(F)F)c4)s3)C2)cc1.O=C(O)C(F)(F)F` (stereo not drawn), the Inhibition [1] is reported as 89%, the Inhibition [2] is reported as 37% and the Inhibition [3] is reported as 32%.
